Data: PubChem BioAssay (NCATS)
Unmarked numbers belong to inactive results. Records with an inconclusive call do not appear. Calls of active or inactive are those of the source. Calls come from the whole dose curve; as a rule, active = well fitted curve in the direction sought with a large enough effect; inconclusive = small, poorly fitted or top-dose-only effect, or another doubt; inactive = no such curve, though single readings can be large; an effect the other way counts as inactive or inconclusive.

tested on: not listed separately; assay: Inducers of the Endoplasmic Reticulum Stress Response (ERSR) in human glioma: Validation (AID 504836); settings: human glioma cells, ER stress response reporter; series mostly up to 38.3 µM; activation: at the top concentration; note: 0% is about no effect
How it was run: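 Stably transfected U87-MG glioma cells carrying a GRP78-based luciferase sensor; 16 h compound incubation. Luminescence end-point read 10 min after Bright-Glo addition at room temperature.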

SMILES | activation | outcome
Cc1oncc1C(=O)Nc1ccc(C(F)(F)F)cc1 | -2.62% | –
O=C1Cc2cc(CCN3CCN(c4nsc5ccccc45)CC3)c(Cl)cc2N1 | -11.7% | –
CC(=O)CCCCn1c(=O)c2c(ncn2C)n(C)c1=O | -0.786% | –
CCN(CC)CCOC(=O)C1(C2CCCCC2)CCCCC1 | -1.2% | –
CC(CN(C)C)CN1c2ccccc2CCc2ccccc21 (stereo unspecified) | -1.49% | –
CC(CN1c2ccccc2Sc2ccccc21)N(C)C (stereo unspecified) | 0.728% | –
CC(C)NCC(O)COc1cccc2[nH]ccc12 (stereo unspecified) | -3.11% | –
NS(=O)(=O)c1cc2c(cc1Cl)NC=NS2(=O)=O | 0.848% | –
O=C(NCCN1CCOCC1)c1ccc(Cl)cc1 | -0.719% | –
O=C1CCc2cc(OCCCCc3nnnn3C3CCCCC3)ccc2N1 | -0.449% | –
CN1CC(=O)N/C1=N/C(=O)Nc1cccc(Cl)c1 | -0.746% | –
CCC1C(=O)OCC1Cc1cncn1C (stereo unspecified) | – | inactive
CCCNC(=O)NS(=O)(=O)c1ccc(Cl)cc1 | -3.76% | –
NC(=O)OCC(COC(N)=O)c1ccccc1 | -3.55% | –
CN(C)CCCN1c2ccccc2CCc2ccc(Cl)cc21 | -1.42% | –
O=C(C1CCCCC1)N1CC(=O)N2CCc3ccccc3C2C1 (stereo unspecified) | -2.96% | –
CC(C(=O)O)c1cccc(C(=O)c2ccccc2)c1 (stereo unspecified) | -1.11% | –
COc1ccc([C@@H]2Sc3ccccc3N(CCN(C)C)C(=O)[C@@H]2OC(C)=O)cc1 | 1.19% | –

biological target: Ubiquitin carboxyl-terminal hydrolase 1 (Homo sapiens) (UniProt O94782); assay: Inhibitors of USP1/UAF1: Pilot qHTS (AID 504865); settings: purified USP1/UAF1, Ub-rhodamine cleavage fluorescence; series mostly up to 114 µM; activity change, negative = inhibition: at the top concentration; note: nearly all actives have a fitted effect of over 35% in size; note: potency is the fitted concentration of half-maximal effect;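 for activity change, negative = inhibition: rhodamine fluorescence freed from ubiquitin-rhodamine substrate followed over time; top concentration of the series differs between compounds; % is set by controls: 0 for no effect and ±100 for the full control effect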
Sequence (O94782 whole entry, looked up): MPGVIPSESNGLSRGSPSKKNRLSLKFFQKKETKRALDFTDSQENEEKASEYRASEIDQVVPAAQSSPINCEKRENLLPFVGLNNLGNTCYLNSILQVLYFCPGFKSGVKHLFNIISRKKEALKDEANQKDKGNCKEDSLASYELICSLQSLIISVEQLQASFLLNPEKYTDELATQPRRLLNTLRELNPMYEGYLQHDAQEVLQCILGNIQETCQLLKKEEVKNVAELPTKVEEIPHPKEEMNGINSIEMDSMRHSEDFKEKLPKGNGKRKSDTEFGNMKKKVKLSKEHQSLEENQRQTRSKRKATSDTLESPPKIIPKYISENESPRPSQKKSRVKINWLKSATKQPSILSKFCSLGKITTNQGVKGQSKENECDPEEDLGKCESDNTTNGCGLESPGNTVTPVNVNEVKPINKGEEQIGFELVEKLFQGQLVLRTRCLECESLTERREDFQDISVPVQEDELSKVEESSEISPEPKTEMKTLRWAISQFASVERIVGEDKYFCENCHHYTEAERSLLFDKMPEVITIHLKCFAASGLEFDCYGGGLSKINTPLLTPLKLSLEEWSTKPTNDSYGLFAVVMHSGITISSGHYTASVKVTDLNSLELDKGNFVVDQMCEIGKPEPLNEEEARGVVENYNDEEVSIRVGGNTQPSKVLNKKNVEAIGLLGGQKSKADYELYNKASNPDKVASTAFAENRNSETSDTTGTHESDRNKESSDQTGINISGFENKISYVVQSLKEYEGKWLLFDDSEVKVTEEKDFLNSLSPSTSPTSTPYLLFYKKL
How it was run: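 Kinetic fluorescence assay: 1nM USP1/UAF1, 15 min compound preincubation, then 150nM Ub-Rho; 480/540 nm.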

SMILES | Potency | activity change, negative = inhibition
OCCN1CCN(CCCN2c3ccccc3Sc3ccc(C(F)(F)F)cc32)CC1 | 56.2 µM (active) | –
C[C@]12CC[C@@H]3c4ccc(O)cc4C[C@@H](CCCCCCCCCS(=O)CCCC(F)(F)C(F)(F)F)[C@H]3[C@@H]1CC[C@@H]2O (stereo partly specified) | – | -13.8%
CCC1C(=O)OCC1Cc1cncn1C (stereo unspecified) | inactive | –
